SARS PLpro yeast – inhibitors of SARS-CoV papain-like protease in yeast | S. cerevisiae expressing SARS-CoV PLpro, growth rescue | 330,000 tested, 0.19% active | Potency, µM (highest dose often 32.9 µM), inactives show top-dose activity, positive = growth rescue, hits mostly activators; also: 0% is about no effect; nearly all actives have a fitted effect of over 55% in size
Pf growth 48h – inhibits P. falciparum growth in the first generation, 48 h; P. falciparum luciferase growth in erythrocytes, 48 h; Potency, µM (top dose mostly 28.7 µM), for the others: at the top dose activity change, negative = inhibition, actives largely listed as inhibitors; 310,000 tested, 5.9% active; AID 504832; active = well fitted inhibition curve with a large enough effect; inconclusive = small, poorly fitted or top-dose-only effect, or another doubt; inactive = no such curve, though single readings can be large or run the other way; also: % is scaled to controls: 0 for no effect and ±100 for the full control effect
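Erythrocytes infected with P. falciparum carrying an integrated firefly luciferase reporter (2% hematocrit, 0.1% parasitemia final) were exposed to compounds in RPMI 1640 with 0.5% Albumax at 37 C, 5% CO2. Growth inhibition was scored as reduced luminescence.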
NS1 function inh – inhibitors of influenza NS1 protein function; 270,000 tested, 0.4% active; Potency, µM (top dose mostly 46.1 µM), without a hit: at the highest dose activity, positive = more growth; also: actives are rising curves; nearly all actives have a fitted effect of over 50% in size
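Read-out: OD600 growth recovery of NS1-expressing budding yeast. Cells grown overnight at 30C in -URA glucose medium, washed, resuspended and diluted 1:100 in 2% galactose assay medium, pH 6.0. Same strain lacking NS1 served as positive control.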
Pf growth 96h – inhibits malaria parasite growth, 96 h. P. falciparum luciferase reporter growth, 96 h. Potency, µM (series often up to 28.7 µM), for inactives: at the top dose activity change, negative = inhibition, actives largely listed as inhibitors. 320,000 tested, 6.9% active; active = well fitted inhibition curve with a large enough effect; inconclusive = small, poorly fitted or top-dose-only effect, or another doubt; inactive = no such curve, though single readings can be large or run the other way; also: % is scaled to controls: 0 for no effect and ±100 for the full control effect
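Erythrocytes infected with luciferase-expressing P. falciparum were dispensed at 2% hematocrit and 0.05% parasitemia (final), then incubated with compounds 96 hours at 37 C in 5% CO2. Luminescence after detection reagent addition reported growth.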
* marks the source's active call; other numbers are inactive results; ? = inconclusive; / = not tested or not shown; [ ] = dose if it differs, or a comment. A selection: hits, their analogues and other compounds. The true share with any hit is near 10%. Unless noted, calls follow the shape of the full dose curve. Potency is read from the fitted curve at half-maximal effect.

SMILES	SARS PLpro yeast	Pf growth 48h	NS1 function inh	Pf growth 96h
CCOC(=O)COc1ccc2c(c1)c(C(C)=O)c(C)n2-c1ccc(OC)cc1	-5.9%	-16.2%[0.00184 µM]	-35.1%	2.1%
CCNc1nn2ccccc2c1/C=C(\C#N)C(=O)OCC	-3.7%	30.1%	-9.1%	-5.7%
CN(C)C(=O)Oc1cccc(OCc2n(C)c3ccccc3[n+]2C)c1	7.4%	?	-4.9%	2.94µM*
COc1ccc(N(Cc2ccccc2)C(=O)OC(C)(C)C)c(C(=O)N(C)OC)c1	0.7%	/	/	/
Cn1c(C=O)c(C#Cc2ccccc2)c2ccccc21	-1.1%	11.7µM*	/	?
O=[N+]([O-])c1ccc(C[n+]2c(-c3ccccc3)cc(-c3ccccc3)cc2-c2ccccc2)cc1	0.7%	1.17µM*	/	0.928µM*
Cc1ccc(C(=O)Nc2ccc(N3CCN(C(=O)c4cccs4)CC3)cc2)c(Cl)c1	-0.8%	9.28µM*	16.3%	47.7%
Fc1ccccc1CSc1nnc(-c2cnccn2)n1Cc1ccco1	8.6%	?	-21.5%	/
CC(=O)Nc1ccc(S(=O)(=O)NCC2CCC(C(=O)NC(C)c3ccc4c(c3)OCCO4)CC2)cc1 (stereo not drawn)	0.3%	-3.6%	/	?
COc1ccc(C(=O)Cn2nc(CNc3ccc(Br)cc3)[n+]3c2CCCCC3)cc1	0.2%	1.04µM*	/	1.85µM*
CCC(=O)N1CCCN(S(=O)(=O)c2ccc(C)cc2)C1c1ccc(OC)cc1 (stereo not drawn)	-1.1%	13.1µM*	-8.4%	30.3%
CCNC(=S)NNC(=O)c1cc(-c2cccnc2)nc2ccccc12	10.2%	4.1%	/	21.4%
COC(=O)C1=C(c2ccc(F)cc2OCc2ccccc2)C[C@@H]2CC[C@H]1N2C(=O)NCc1ccco1	0.8%	?	/	?
Cc1ccc(N(C)C(=O)c2cnn(-c3ccccc3)c2C)c(C)c1	-2.4%	5.22µM*	-5.1%	5.22µM*
CC(C)c1nnc(NC(=O)CS(=O)(=O)c2ccccc2)s1	-0.4%	12.0%	-4.1%	-1.8%
NC(=O)c1ccc(SCC(=O)OCC(=O)NCc2cccs2)c([N+](=O)[O-])c1	-2.2%	-27.8%	/	9.9%
Cc1ccc(O)c(C(=O)c2cnc3c(c2)c(C)nn3-c2ccccc2)c1	-15.4%	0.0%	7.2%	-9.5%
COc1cccc(C(=O)Nc2ccccc2N2CCN(C(=O)c3ccccc3)CC2)c1	-4.9%	/	/	/
C=C(C)c1cccc(C(C)(C)NC(=O)Nc2ncccn2)c1	-2.2%	?	-14.9%	8.28µM*
O=C(OCCN1CCN(C2=NS(=O)(=O)c3ccccc32)CC1)c1ccccc1F	9.3%	-13.1%	14.9%	?
c1ccc(Cn2c(CNc3nc4ccccc4n3CCN3CCCCC3)nc3ccccc32)cc1	3.4%	4.65µM*	-8.6%	-20.0%
O=c1c2ccccc2ncn1-c1ccc2c(c1)OCCO2	3.0%	253.6%	-0.7%	-11.0%
CCn1c2ccccc2c2cc(/C(C)=N/O)ccc21	-19.3%	-0.6%	-40.0%	41.8%
O=C([O-])c1cc(-c2ccccc2)cc(-c2ccccc2)[n+]1Cc1ccccc1	-0.6%	0.522µM*	/	0.522µM*
COc1ccc(CNc2ccc3c(c2)CCC3)cc1Br	-0.9%	55.8%	6.3%	7.38µM*
SMILES	SARS PLpro yeast	Pf growth 48h	NS1 function inh	Pf growth 96h
COc1ccc(-c2cc(C(=O)NC(C)c3ccccn3)c3ccccc3n2)cc1OC (stereo not drawn)	1.9%	?	/	?
CCC1(C)N=C(N)Nc2nc3cc(C)c(C)cc3n21 (stereo not drawn)	1.4%	?	-1.5%	?
CCc1nnc(N/N=C/c2ccc(-c3ccc([N+](=O)[O-])cc3)o2)n1N	-8.4%	11.7µM*	/	?
O=C(O)C[C@H](Nc1ccccc1)C(=O)O	/	/	-8.3%	/
COc1ccc(C(=O)NN=C2CCCC2)cc1	-4.9%	-1.0%	6.1%	9.28µM*
c1ccc2c(-c3ccncc3)c[nH]c2c1	-8.4%	?	-87.4%	/
S=C(NCc1cccnc1)Nc1cc(Cl)cc(Cl)c1	-0.3%	2.94µM*	-5.9%	?
O=C(O)c1cc(=O)c2c3nc4ccccc4oc-3cc(=O)c2[nH]1	/	?	/	6.7%
C=CCOCCn1[nH]c2ccccc2c1=O	-10.7%	?	/	31.7%
CC(NC(=O)c1cccc(S(=O)(=O)N2CCc3ccccc32)c1)c1ccco1 (stereo not drawn)	-0.2%	?	/	?
CCC(=O)Nc1nonc1-c1nc2ccccc2n1Cc1cccc2ccccc12	0.5%	?	17.5%	5.22µM*
CCCn1cc2c3c(cccc31)C1CC(C)CN(C)C1C2 (stereo not drawn)	5.1%	?	-2.6%	11.7µM*
C/C(=N\N=C(N)N)c1ccc(C)c(C)c1	1.3%	9.28µM*	6.7%	11.7µM*
COc1cc2[nH]c(=S)nc(NCc3ccccc3)c2cc1OC	-1.4%	-18.8%	-1.9%	0.522µM*
O=S(=O)(c1ccc(Br)cc1)N1CCN(Cc2ccco2)CC1	-1.8%	17.1%	-9.3%	57.5%
COC(=O)c1cc(S(=O)(=O)NCCc2ccccc2)c[nH]1	0.6%	-3.1%	-1.5%	28.2%
COc1ccccc1CCNC(=O)C(=O)NCC1OCCCN1S(=O)(=O)c1ccc(F)cc1C (stereo not drawn)	-2.8%	-27.8%	-11.0%	?
O=[N+]([O-])c1ccc(C[n+]2ccc(Cc3ccccc3)cc2)cc1	-0.8%	3.7µM*	/	34.8%
O=C(NC(=S)Nc1ccccc1)c1cc(-c2ccccc2)nc2ccccc12	-8.3%	?	?	10.4µM*
COc1ccc(S(=O)(=O)N2CCCCCC2)cc1C(=O)N1CCN(c2ccccc2O)CC1	0.0%	2.33µM*	/	4.65µM*
Cc1ccc(C(=O)N2CC(=O)Nc3ccc(F)cc3C2c2ccccc2)cc1[N+](=O)[O-] (stereo not drawn)	4.5%	9.28µM*	3.2%	?
COc1ccc(C(O)c2cc(OC)ccc2OP(=O)(N(C)C)N(C)C)cc1 (stereo not drawn)	8.0%	10.4µM*	-5.0%	5.22µM*
CCOC(=O)C1CCN(c2nc(N)c3c(N)nc(SCC(=O)O)cc3c2C#N)CC1	-0.4%	2.62µM*	4.8%	2.62µM*
COC(=O)C1=C(c2ccc(OCc3ccccc3)cc2)C[C@@H]2CC[C@H]1N2C(=O)NCc1ccc(OC)c(OC)c1	0.7%	?	/	?
COc1cc(NC(=S)NC(=O)c2cc(C)cc(C)c2)ccc1NC(=O)c1cccs1	-9.8%	?	25.9%	2.94µM*
SMILES	SARS PLpro yeast	Pf growth 48h	NS1 function inh	Pf growth 96h
CCCCOC(=O)c1ccc(NC(=S)N2CCN(c3ncc4c(=O)c(C(=O)O)cn(CC)c4n3)CC2)cc1	-1.2%	2.62µM*	2.9%	1.31µM*
COC(=O)C1=C(C)N(Cc2ccccc2)C(=NCCCCO)N[C@H]1c1ccccc1	1.1%	40.7%	-3.8%	?
CCOC(=O)[C@H]1[C@H]2COc3ccc(Cl)cc3[C@@H]2N2C(=O)c3cc(Br)ccc3NC(=O)[C@@]12C	0.7%	?	/	?
O=C(Nc1ccc(Cl)cc1)C1CCC(=O)N1Cc1ccccc1Cl (stereo not drawn)	6.6%	9.28µM*	-0.8%	4.65µM*
CCN(c1ccccc1)S(=O)(=O)c1cccc(C(=O)NCc2ccccn2)c1	-5.3%	?	/	-17.8%
CCC(CC)NC(=O)c1cc(S(=O)(=O)N2CCCCC2)ccc1N1CCOCC1	-0.4%	-27.8%	/	?
